# Data from PubChem BioAssay AID1159580 (chemical genetic matrix, 2015).
# Among all 5,500 compounds or so, about 2,000 (36%) were called active. Roughly 18% stayed inconclusive and do not appear here. Some of the results follow. A number with no mark means an inactive call. Rule as the data show it: active = normalized growth mostly below about 0.91 (no sharp cut-off); inconclusive = no clear call, values can overlap the other calls; inactive = mostly above about 0.92.
# Experiment: chemical genetic growth profiling, strain panel (AID 1159580);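 also: tested at 20 µM; growth read once vehicle control cultures reached saturation at 30 °C; 1 = growth at the plate median or of vehicle wells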
# Details: S. cerevisiae deletion strains, growth OD
# [1] = locus YHR030C, strain SLT2, stronger effect = lower value
# [2] = locus YHR079C, strain IRE1, stronger effect = lower value
# [3] = locus YJL095W, strain BCK1, stronger effect = lower value
# [4] = locus YJR066W, strain TOR1, stronger effect = lower value
# [5] = locus YLR113W, strain HOG1, stronger effect = lower value
# [6] = locus YNL183C, strain NPR1, stronger effect = lower value
# [7] = locus YOR231W, strain MKK1, stronger effect = lower value
# [8] = locus YPL256C, strain CLN2, stronger effect = lower value
compound,measurement,setting,value
N#C/C(N=Cc1cc(Cl)cc(Cl)c1O)=C(\C#N)N=Cc1cc(Cl)cc(Cl)c1O,normalized growth,"locus YAR019C, strain CDC15, stronger effect = lower value",0.923
same,normalized growth,"locus YBL105C, strain PKC1, stronger effect = lower value",0.929
same,normalized growth,"locus YBR135W, strain CKS1, stronger effect = lower value",0.927
same,normalized growth,"locus YBR136W, strain MEC1, stronger effect = lower value",0.917
same,normalized growth,"locus YBR160W, strain CDC28, stronger effect = lower value",0.922
same,normalized growth,"locus YDL017W, strain CDC7, stronger effect = lower value",0.923
same,normalized growth,"locus YDL028C, strain MPS1, stronger effect = lower value",0.915
same,normalized growth,"locus YDL101C, strain DUN1, stronger effect = lower value",0.954
same,normalized growth,"locus YDL108W, strain KIN28, stronger effect = lower value",0.926
same,normalized growth,"locus YDL132W, strain cdc53, stronger effect = lower value",0.943
same,normalized growth,"locus YDL214C, strain PRR2, stronger effect = lower value",0.754
same,normalized growth,"locus YDR052C, strain DBF4, stronger effect = lower value",0.936
same,normalized growth,"locus YDR054C, strain cdc34, stronger effect = lower value",0.916
same,normalized growth,"locus YDR226W, strain ADK1, stronger effect = lower value",0.925
same,normalized growth,"locus YDR477W, strain SNF1, stronger effect = lower value",0.503 (active)
same,normalized growth,"locus YER123W, strain YCK3, stronger effect = lower value",0.735
same,normalized growth,"locus YER133W, strain GLC7, stronger effect = lower value",0.725
same,normalized growth,"locus YFL009W, strain cdc4, stronger effect = lower value",0.931
same,normalized growth,"locus YFL029C, strain CAK1, stronger effect = lower value",0.929
same,normalized growth,"locus YFR003C, strain YPI1, stronger effect = lower value",0.914
same,normalized growth,"locus YFR019W, strain FAB1, stronger effect = lower value",0.912
same,normalized growth,"locus YFR028C, strain CDC14, stronger effect = lower value",0.931
same,normalized growth,"locus YGR040W, strain KSS1, stronger effect = lower value",0.621 (active)
same,normalized growth,"locus YGR052W, strain FMP48, stronger effect = lower value",0.552 (active)
same,normalized growth,"locus YGR092W, strain DBF2, stronger effect = lower value",0.129 (active)
same,normalized growth,[1],0.381 (active)
same,normalized growth,[2],0.397 (active)
same,normalized growth,"locus YHR082C, strain KSP1, stronger effect = lower value",0.587 (active)
same,normalized growth,"locus YHR205W, strain SCH9, stronger effect = lower value",0.415 (active)
same,normalized growth,"locus YIL147C, strain SLN1, stronger effect = lower value",0.914
same,normalized growth,[3],0.448 (active)
same,normalized growth,"locus YJL128C, strain PBS2, stronger effect = lower value",0.905
same,normalized growth,"locus YJL157C, strain FAR1, stronger effect = lower value",0.664 (active)
same,normalized growth,"locus YJR016C, strain ILV3, stronger effect = lower value",0.93
same,normalized growth,"locus YJR066W, strain TOR1 (second series), stronger effect = lower value",0.588 (active)
same,normalized growth,[4],0.414 (active)
same,normalized growth,"locus YKL048C, strain ELM1, stronger effect = lower value",0.594 (active)
same,normalized growth,"locus YKL067W, strain YNK1, stronger effect = lower value",0.74
same,normalized growth,"locus YKL101W, strain HSL1, stronger effect = lower value",0.538 (active)
same,normalized growth,"locus YKL193C, strain SDS22, stronger effect = lower value",0.922
same,normalized growth,"locus YKL203C, strain TOR2, stronger effect = lower value",0.454 (active)
same,normalized growth,[5],0.509 (active)
same,normalized growth,"locus YLR133W, strain CKI1, stronger effect = lower value",0.52 (active)
same,normalized growth,"locus YLR403W, strain SFP1, stronger effect = lower value",0.457 (active)
same,normalized growth,"locus YML070W, strain DAK1, stronger effect = lower value",0.747
same,normalized growth,"locus YMR001C, strain CDC5, stronger effect = lower value",0.919
same,normalized growth,"locus YMR205C, strain PFK2 (second series), stronger effect = lower value",0.609 (active)
same,normalized growth,"locus YMR277W, strain FCP1, stronger effect = lower value",0.92
same,normalized growth,"locus YNL006W, strain LST8, stronger effect = lower value",0.93
same,normalized growth,"locus YNL020C, strain ARK1, stronger effect = lower value",0.403 (active)
same,normalized growth,"locus YNL161W, strain CBK1, stronger effect = lower value",0.929
same,normalized growth,[6],0.587
same,normalized growth,"locus YNL207W, strain RIO2, stronger effect = lower value",0.916
same,normalized growth,"locus YNL222W, strain SSU72, stronger effect = lower value",0.937
same,normalized growth,"locus YNL307C, strain MCK1 (second series), stronger effect = lower value",0.286 (active)
same,normalized growth,"locus YOL078W, strain AVO1, stronger effect = lower value",0.928
same,normalized growth,"locus YOL136C, strain PFK27, stronger effect = lower value",0.769
same,normalized growth,"locus YOR061W, strain CKA2, stronger effect = lower value",0.349 (active)
same,normalized growth,"locus YOR119C, strain RIO1, stronger effect = lower value",0.476 (active)
same,normalized growth,[7],0.475 (active)
same,normalized growth,"locus YOR329C, strain SCD5, stronger effect = lower value",0.931
same,normalized growth,"locus YPL031C, strain PHO85, stronger effect = lower value",0.547 (active)
same,normalized growth,"locus YPL153C, strain RAD53, stronger effect = lower value",0.538 (active)
same,normalized growth,"locus YPL204W, strain HRR25, stronger effect = lower value",0.63 (active)
same,normalized growth,"locus YPL209C, strain IPL1, stronger effect = lower value",0.934
same,normalized growth,[8],0.503 (active)
same,normalized growth,"locus YPR025C, strain CCL1, stronger effect = lower value",0.935
same,normalized growth,"locus YPR106W, strain ISR1, stronger effect = lower value",0.923
same,normalized growth,"locus YPR111W, strain DBF20, stronger effect = lower value",0.927
same,normalized growth,"strain NNK1, stronger effect = lower value",0.908
same,normalized growth,"strain TSCII, stronger effect = lower value",0.934
COC(=O)N/N=C\c1c[n+]([O-])c2ccccc2[n+]1[O-],normalized growth,"locus YAL021C, strain ccr4, stronger effect = lower value",0.985
same,normalized growth,"locus YAL026C, strain drs2, stronger effect = lower value",0.999
same,normalized growth,"locus YAL030W, strain snc1, stronger effect = lower value",0.982
same,normalized growth,"locus YBL061C, strain skt5, stronger effect = lower value",0.975
same,normalized growth,"locus YBR009C, strain hhf1, stronger effect = lower value",0.99
same,normalized growth,"locus YBR023C, strain chs3, stronger effect = lower value",0.987
same,normalized growth,"locus YBR171W, strain sec66, stronger effect = lower value",0.981
same,normalized growth,"locus YBR231C, strain swc5, stronger effect = lower value",0.974
same,normalized growth,"locus YBR279W, strain paf1, stronger effect = lower value",0.987
same,normalized growth,"locus YCL011C, strain gbp2, stronger effect = lower value",0.992
same,normalized growth,"locus YCL016C, strain dcc1, stronger effect = lower value",0.993
same,normalized growth,"locus YCL069W, strain vba3, stronger effect = lower value",0.992
same,normalized growth,"locus YCR088W, strain abp1, stronger effect = lower value",0.986
same,normalized growth,"locus YDL005C, strain med2, stronger effect = lower value",0.98
same,normalized growth,"locus YDL040C, strain nat1, stronger effect = lower value",0.989
same,normalized growth,"locus YDR001C, strain nth1, stronger effect = lower value",0.998
same,normalized growth,"locus YDR069C, strain doa4, stronger effect = lower value",0.978
same,normalized growth,"locus YDR137W, strain rgp1, stronger effect = lower value",1.01
same,normalized growth,"locus YDR159W, strain sac3, stronger effect = lower value",1.02
same,normalized growth,"locus YDR195W, strain ref2",0.985
same,normalized growth,"locus YDR297W, strain sur2, stronger effect = lower value",0.983
same,normalized growth,"locus YDR334W, strain swr1, stronger effect = lower value",1
same,normalized growth,"locus YDR335W, strain msn5, stronger effect = lower value",0.983
same,normalized growth,"locus YDR392W, strain spt3, stronger effect = lower value",0.986
same,normalized growth,"locus YEL003W, strain gim4, stronger effect = lower value",0.975
same,normalized growth,"locus YEL037C, strain rad23, stronger effect = lower value",0.998
same,normalized growth,"locus YEL061C, strain CIN8 (second series), stronger effect = lower value",1
same,normalized growth,"locus YER015W, strain faa2, stronger effect = lower value",0.972
same,normalized growth,"locus YER016W, strain bim1, stronger effect = lower value",0.998
same,normalized growth,"locus YER111C, strain swi4, stronger effect = lower value",0.984
same,normalized growth,"locus YER155C, strain BEM2 (second series), stronger effect = lower value",0.982
same,normalized growth,"locus YFR010W, strain ubp6, stronger effect = lower value",0.981
same,normalized growth,"locus YGL167C, strain pmr1, stronger effect = lower value",0.978
same,normalized growth,"locus YGL173C, strain kem1, stronger effect = lower value",0.981
same,normalized growth,"locus YGL227W, strain vid30, stronger effect = lower value",0.987
same,normalized growth,"locus YGL240W, strain doc1, stronger effect = lower value",0.974
same,normalized growth,"locus YGL253W, strain hxk2, stronger effect = lower value",0.988
same,normalized growth,"locus YHR013C, strain ard1, stronger effect = lower value",1.06
same,normalized growth,"locus YHR027C, strain rpn1, stronger effect = lower value",0.995
same,normalized growth,[1],1.07
same,normalized growth,[2],1.04
same,normalized growth,"locus YHR142W, strain chs7, stronger effect = lower value",0.988
same,normalized growth,"locus YJL092W, strain hpr5, stronger effect = lower value",0.994
same,normalized growth,"locus YJL095W, strain BCK1 (second series), stronger effect = lower value",0.973
same,normalized growth,[3],1.05
same,normalized growth,"locus YJL115W, strain asf1, stronger effect = lower value",0.987
same,normalized growth,"locus YJL129C, strain trk1, stronger effect = lower value",1.03
same,normalized growth,"locus YJL154C, strain vps35, stronger effect = lower value",0.997
same,normalized growth,"locus YJL164C, strain tpk1, stronger effect = lower value",0.976
same,normalized growth,"locus YJL166W, strain qcr8, stronger effect = lower value",0.98
same,normalized growth,[4],0.905
same,normalized growth,"locus YKL160W, strain elf1, stronger effect = lower value",0.973
same,normalized growth,"locus YKR026C, strain gcn3, stronger effect = lower value",0.991
same,normalized growth,"locus YKR091W, strain srl3, stronger effect = lower value",0.988
same,normalized growth,"locus YLL001W, strain dnm1, stronger effect = lower value",0.991
same,normalized growth,"locus YLL026W, stronger effect = lower value",0.98
same,normalized growth,"locus YLL041C, strain sdh2, stronger effect = lower value",0.993
same,normalized growth,"locus YLR027C, strain aat2, stronger effect = lower value",0.986
same,normalized growth,[5],1.06
same,normalized growth,"locus YLR221C, strain rsa3, stronger effect = lower value",0.979
same,normalized growth,"locus YLR258W, strain gsy2, stronger effect = lower value",0.985
same,normalized growth,"locus YLR262C, strain YPT6 (second series), stronger effect = lower value",1
same,normalized growth,"locus YLR320W, strain mms22, stronger effect = lower value",0.976
same,normalized growth,"locus YLR342W, strain FKS1, stronger effect = lower value",0.997
same,normalized growth,"locus YLR357W, strain rsc2, stronger effect = lower value",0.981
same,normalized growth,"locus YLR370C, strain arc18, stronger effect = lower value",0.988
same,normalized growth,"locus YLR384C, strain iki3, stronger effect = lower value",0.986
same,normalized growth,"locus YML120C, strain ndi1, stronger effect = lower value",0.975
same,normalized growth,"locus YMR058W, strain fet3, stronger effect = lower value",0.883 (active)
same,normalized growth,"locus YMR125W, strain sto1, stronger effect = lower value",1.02
same,normalized growth,"locus YMR129W, stronger effect = lower value",0.984
same,normalized growth,"locus YMR205C, strain PFK2, stronger effect = lower value",0.988
same,normalized growth,"locus YMR231W, strain pep5, stronger effect = lower value",0.969
same,normalized growth,"locus YNL071W, strain lat1, stronger effect = lower value",0.995
same,normalized growth,[6],0.981
same,normalized growth,"locus YNL209W, strain ssb2, stronger effect = lower value",0.987
same,normalized growth,"locus YNL248C, strain rpa49, stronger effect = lower value",1
same,normalized growth,"locus YNL322C, strain KRE1 (second series), stronger effect = lower value",0.993
same,normalized growth,"locus YNR049C, strain mso1, stronger effect = lower value",0.983
same,normalized growth,"locus YOR001W, strain rrp6, stronger effect = lower value",0.989
same,normalized growth,"locus YOR070C, strain gyp1, stronger effect = lower value",0.979
same,normalized growth,"locus YOR080W, strain dia2, stronger effect = lower value",0.985
same,normalized growth,"locus YOR083W, strain WHI5, stronger effect = lower value",0.983
same,normalized growth,"locus YOR106W, strain vam3, stronger effect = lower value",0.943
same,normalized growth,[7],1.05
same,normalized growth,"locus YOR265W, strain rbl2, stronger effect = lower value",0.985
same,normalized growth,"locus YOR270C, strain vph1, stronger effect = lower value",0.864
same,normalized growth,"locus YOR290C, strain snf2, stronger effect = lower value",0.996
same,normalized growth,"locus YPL051W, strain arl3, stronger effect = lower value",0.918
same,normalized growth,"locus YPL078C, strain atp4, stronger effect = lower value",0.971
same,normalized growth,"locus YPL106C, strain sse1, stronger effect = lower value",0.986
same,normalized growth,"locus YPL240C, strain hsp82, stronger effect = lower value",0.991
same,normalized growth,[8],1.09
